PubChem BioAssay (EPA / NIEHS)
Inconclusive results are not listed. Activity calls are given as the source filed them. Rule for the calls, unless noted: active = hit-call score of the fitted dose curve at least 0.9, where 1 is the maximum; inactive = score below 0.9.

Experiments:
[1] = read-out: NAD(P)H dehydrogenase [quinone] 1 (NQO1), NQO1 (gene 1728); test: LTEA_HepaRG_NQO1: Life Technologies and Expression Analysis (LTEA) Assay for NAD(P)H dehydrogenase [quinone] 1 (NQO1) using HepaRG (AID 2283526); settings: mRNA level, 48 h; actives raise or lower the signal
Procedure, shortened: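 Differentiated human HepaRG cells in serum-free induction medium, dosed in duplicate for 48 h at 8 half-log concentrations up to 100 uM in 0.5% DMSO. NQO1 mRNA by qRT-PCR normalized to ACTB, GAPDH, POLR2A; bidirectional fit versus DMSO baseline.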

[2] = read-out: Nuclear factor erythroid 2-related factor 2 (Homo sapiens) (UniProt Q16236); test: LTEA_HepaRG_NFE2L2: Life Technologies and Expression Analysis (LTEA) Assay for Nuclear factor erythroid 2-related factor 2 (NFE2L2) Transcription Factor using HepaRG (AID 2283527); settings: mRNA level, 48 h; actives raise or lower the signal;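 note: TaqMan qRT-PCR transcript level normalised to ACTB GAPDH and POLR2A housekeeping genes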
Procedure, shortened: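 Differentiated human HepaRG cells, serum-free induction medium, exposed 48 h in duplicate to eight half-log concentrations up to 100 uM in 0.5% DMSO. NFE2L2 mRNA by Fluidigm TaqMan qRT-PCR, normalised to ACTB, GAPDH, POLR2A; bidirectional change versus DMSO.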

[3] = read-out: succinate dehydrogenase complex iron sulfur subunit B (SDHB), SDHB (gene 6390); test: LTEA_HepaRG_SDHB: Life Technologies and Expression Analysis (LTEA) Assay for succinate dehydrogenase complex iron sulfur subunit B (SDHB) using HepaRG (AID 2283528); settings: mRNA level, 48 h; actives raise or lower the signal
Procedure, shortened: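 Readout is SDHB transcript level by qRT-PCR, normalised to three housekeeping genes and fitted bidirectionally against 0.5% DMSO vehicle. Human HepaRG cells were treated for 48 h at up to 100 uM.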

[4] = read-out: solute carrier (SLCO1B1), SLCO1B1 (gene 10599); test: LTEA_HepaRG_SLCO1B1: Life Technologies and Expression Analysis (LTEA) Assay for solute carrier (SLCO1B1) using HepaRG (AID 2283530); settings: mRNA level, 48 h; actives raise or lower the signal
Procedure, shortened: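 SLCO1B1 transcript read by qRT-PCR (Fluidigm arrays), normalized to three housekeeping genes, after 48 h chemical exposure of HepaRG cells; bidirectional concentration-response fitting versus 0.5% DMSO baseline. Eight-point half-log series, maximum 100 uM.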

[5] = read-out: sulfotransferase 2A1 (SULT2A1), SULT2A1 (gene 6822); test: LTEA_HepaRG_SULT2A1: Life Technologies and Expression Analysis (LTEA) Assay for sulfotransferase 2A1 (SULT2A1) using HepaRG (AID 2283531); settings: mRNA level, 48 h; actives raise or lower the signal
Procedure, shortened: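 HepaRG, 48 h chemical exposure, 8-pt half-log curve from 100 uM in 0.5% DMSO, duplicates. Readout: TaqMan qRT-PCR of SULT2A1 mRNA, housekeeping-normalized. Bidirectional fit vs DMSO baseline.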

[6] = read-out: Transforming Growth Factor (TGFA), TGFA (gene 7039); test: LTEA_HepaRG_TGFA: Life Technologies and Expression Analysis (LTEA) Assay for Transforming Growth Factor (TGFA) using HepaRG (AID 2283532); settings: mRNA level, 48 h; actives raise or lower the signal
Procedure, shortened: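 Differentiated HepaRG cells exposed 48 hours in serum-free induction medium, 0.5% DMSO vehicle, 8-point half-log series from 100 uM, in duplicate. TGFA mRNA by TaqMan qRT-PCR, normalised to ACTB, GAPDH, POLR2A; bidirectional fit versus DMSO.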

[7] = read-out: Transforming Growth Factor (TGFB1), TGFB1 (gene 7040); test: LTEA_HepaRG_TGFB1: Life Technologies and Expression Analysis (LTEA) Assay for Transforming Growth Factor (TGFB1) Transporter using HepaRG (AID 2283533); settings: mRNA level, 48 h; actives raise or lower the signal
Procedure, shortened: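 qRT-PCR readout of TGFB1 transcript in HepaRG lysates, normalized to three housekeeping genes; gain or loss of signal fitted relative to 0.5% DMSO vehicle. Exposure: 48 h, 8-point curve from 100 uM, duplicate wells.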

TIMP1, TIMP1 (gene 7076) = test: LTEA_HepaRG_TIMP1: Life Technologies and Expression Analysis (LTEA) Assay for TIMP1 using HepaRG (AID 2283534); settings: mRNA level, 48 h; actives raise or lower the signal;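 note: TaqMan qRT-PCR signal normalized to ACTB GAPDH and POLR2A housekeeping genes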
Procedure, shortened: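 HepaRG, 48 h exposure, 8-pt half-log series from 100 uM in 0.5% DMSO, duplicates; TIMP1 transcript by Fluidigm qRT-PCR, housekeeping-normalized; bidirectional curve fit vs DMSO baseline.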

[8] = read-out: Tumor necrosis factor receptor 1 (TNFRSF1A), TNFRSF1A (gene 7132); test: LTEA_HepaRG_TNFRSF1A: Life Technologies and Expression Analysis (LTEA) Assay for Tumor necrosis factor receptor 1 (TNFRSF1A) using HepaRG (AID 2283535); settings: mRNA level, 48 h; actives raise or lower the signal
Procedure, shortened: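 HepaRG, 48 h plating then 48 h chemical exposure, serum-free induction media; 8-pt CRC from 100 uM, half-log, 0.5% DMSO vehicle, duplicates. Readout: TaqMan qRT-PCR (Fluidigm), housekeeping-gene normalized; bidirectional fit vs DMSO.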

[9] = read-out: Thyroid Hormone Responsive (THRSP), THRSP (gene 7069); test: LTEA_HepaRG_THRSP: Life Technologies and Expression Analysis (LTEA) Assay for Thyroid Hormone Responsive (THRSP) using HepaRG (AID 2283536); settings: mRNA level, 48 h; actives raise or lower the signal
Procedure, shortened: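 Differentiated HepaRG cells treated 48 h in serum-free induction medium with 8 half-log concentrations up to 100 uM (0.5% DMSO), duplicates. THRSP mRNA by TaqMan qRT-PCR normalised to ACTB, GAPDH, POLR2A; bidirectional fit versus DMSO.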

[10] = read-out: Cellular tumor antigen p53 (Homo sapiens) (UniProt P04637); test: LTEA_HepaRG_TP53: Life Technologies and Expression Analysis (LTEA) Assay for Tumor Protein P53 (TP53) using HepaRG (AID 2283537); settings: mRNA level, 48 h; actives raise or lower the signal
Procedure, shortened: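 Read-out is TP53 transcript level by microfluidic qRT-PCR, normalised to three housekeeping genes and fitted bidirectionally against DMSO. Human HepaRG cells received compounds for 48 h, highest concentration 100 uM.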

[11] = read-out: UDP glucuronosyltransferase (UGT1A1), UGT1A1 (gene 54658); test: LTEA_HepaRG_UGT1A1: Life Technologies and Expression Analysis (LTEA) Assay for UDP glucuronosyltransferase (UGT1A1) using HepaRG (AID 2283538); settings: mRNA level, 48 h; actives raise or lower the signal
Procedure, shortened: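 HepaRG cells, 0.5% DMSO vehicle, 48 h exposure in serum-free induction medium to 8-point half-log series topping at 100 uM, in duplicate. UGT1A1 mRNA by Fluidigm qRT-PCR, normalized to ACTB/GAPDH/POLR2A; bidirectional fit versus DMSO.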

[12] = read-out: UDP glucuronosyltransferase (UGT1A6), UGT1A6 (gene 54578); test: LTEA_HepaRG_UGT1A6: Life Technologies and Expression Analysis (LTEA) Assay for UDP glucuronosyltransferase (UGT1A6) using HepaRG (AID 2283539); settings: mRNA level, 48 h; actives raise or lower the signal
Procedure, shortened: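 qRT-PCR readout of UGT1A6 mRNA (normalized to ACTB/GAPDH/POLR2A) in differentiated HepaRG cells after 48 h chemical exposure; 8 concentrations, top 100 uM, half-log steps, 0.5% DMSO. Bidirectional curve fit relative to DMSO baseline.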

[13] = read-out: X-box binding protein 1 (XBP1), XBP1 (gene 7494); test: LTEA_HepaRG_XBP1: Life Technologies and Expression Analysis (LTEA) Assay for X-box binding protein 1 (XBP1) using HepaRG (AID 2283540); settings: mRNA level, 48 h; actives raise or lower the signal
Procedure, shortened: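 HepaRG, 48 h exposure, 8-pt half-log CRC top 100 uM, 0.5% DMSO vehicle, duplicates. Readout: TaqMan qRT-PCR of XBP1 mRNA, housekeeping-normalised (ACTB/GAPDH/POLR2A); bidirectional fit vs DMSO baseline.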

[14] = LTEA_HepaRG_LDH_cytotoxicity: Cytotoxicity Assessment in the Life Technologies and Expression Analysis (LTEA) Assay (AID 2283563; active = hit-call score of the fitted dose curve at least 0.9, where 1 is the maximum)
Procedure, shortened: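 HepaRG (human liver line), 48 h exposure, 8-pt half-log series from 100 uM, 0.5% DMSO vehicle, duplicates. Read-out: LDH in spent medium. Positive-direction fit vs DMSO baseline.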

[15] = ATG_XTT_Cytotoxicity: Cytotoxicity Assessment in the Attagene TRANS-FACTORIAL HepG2 Assay (AID 2283584; active = hit-call score of the fitted dose curve at least 0.9, where 1 is the maximum)
Procedure, shortened: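 XTT readout of cell number in transfected HepG2 cells, 24 h post-dosing; DMSO serves as negative control and baseline, with activity taken as loss of viability signal.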

[16] = TOX21_p53_BLA_p2_viability: Viability Assessment in the Tox21 HCT-116 p53 Agonism Beta-lactamase Assay, Phase 2 (AID 2283591; active = hit-call score of the fitted dose curve at least 0.9, where 1 is the maximum;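 note: compound exposure lasted 16 h at 37 °C; actives lower the ATP signal meaning cytotoxicity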)
Procedure, shortened: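 HCT116 p53-bla cells, 4000/well, dosed after 5 h plating (217-fold dilution of DMSO stocks) and incubated 16 h at 37C. Viability taken as cellular ATP by CellTiter-Glo luminescence after 30 min RT; signal loss marks cytotoxicity.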

[17] = target: Cellular tumor antigen p53 (Homo sapiens) (UniProt P04637); test: TOX21_p53_BLA_p2_ratio: Tox21 HCT-116 p53 Agonism Beta-lactamase Assay, Ratio, Phase 2 (AID 2283592; active = hit-call score of the fitted dose curve at least 0.9, where 1 is the maximum)
Procedure, shortened: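 In this cell-based reporter format, HCT116 cells were dosed with chemicals delivered from DMSO by 217-fold dilution and incubated 16 h at 37C. Emission at 460 and 530 nm after 2 h CCF4-AM loading provided the ratio, fitted upward versus DMSO.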

[18] = TOX21_p53_BLA_p3_viability: Viability Assessment in the Tox21 HCT-116 p53 Agonism Beta-lactamase Assay, Phase 3 (AID 2283593; active = hit-call score of the fitted dose curve at least 0.9, where 1 is the maximum;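 note: cells exposed to compound for 16 h before reading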)
Procedure, shortened: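 HCT116 cells, 4000/well, dosed 5 h after plating by pin transfer (217-fold dilution from DMSO stock) and incubated 16 h at 37C, 5% CO2. Viability read as ATP luminescence with CellTiter-Glo after 30 min at room temperature.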

Measured: outcome

Cellular tumor antigen p53 (Homo sapiens), sequence (P04637 whole entry, looked up): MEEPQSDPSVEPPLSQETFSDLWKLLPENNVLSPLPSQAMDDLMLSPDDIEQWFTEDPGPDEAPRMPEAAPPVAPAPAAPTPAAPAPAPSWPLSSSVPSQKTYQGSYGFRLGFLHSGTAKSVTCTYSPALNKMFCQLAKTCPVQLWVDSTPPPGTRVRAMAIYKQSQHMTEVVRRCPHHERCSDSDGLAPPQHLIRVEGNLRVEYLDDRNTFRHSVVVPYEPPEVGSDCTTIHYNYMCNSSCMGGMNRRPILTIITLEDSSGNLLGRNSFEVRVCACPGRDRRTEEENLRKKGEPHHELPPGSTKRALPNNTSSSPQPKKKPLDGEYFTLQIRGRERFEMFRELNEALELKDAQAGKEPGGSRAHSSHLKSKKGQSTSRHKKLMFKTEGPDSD
Nuclear factor erythroid 2-related factor 2 (Homo sapiens), sequence (Q16236 whole entry, looked up): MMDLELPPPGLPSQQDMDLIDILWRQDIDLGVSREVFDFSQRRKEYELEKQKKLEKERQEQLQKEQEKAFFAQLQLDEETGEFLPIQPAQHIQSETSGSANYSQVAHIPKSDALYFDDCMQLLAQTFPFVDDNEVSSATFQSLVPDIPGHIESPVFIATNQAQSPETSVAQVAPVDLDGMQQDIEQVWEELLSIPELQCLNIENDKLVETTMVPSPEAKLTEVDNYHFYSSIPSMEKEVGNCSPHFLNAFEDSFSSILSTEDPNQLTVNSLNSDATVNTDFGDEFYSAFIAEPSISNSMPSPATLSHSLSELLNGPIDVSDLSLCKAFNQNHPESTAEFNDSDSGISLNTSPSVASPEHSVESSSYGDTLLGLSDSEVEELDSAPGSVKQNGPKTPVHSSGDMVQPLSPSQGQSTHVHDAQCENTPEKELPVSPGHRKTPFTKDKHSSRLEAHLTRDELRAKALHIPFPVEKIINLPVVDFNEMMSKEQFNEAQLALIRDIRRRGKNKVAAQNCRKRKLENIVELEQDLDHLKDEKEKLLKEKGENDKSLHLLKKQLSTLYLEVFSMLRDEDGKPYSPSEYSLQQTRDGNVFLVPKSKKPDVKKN

Oc1ccc2ccc3cccc4ccc1c2c34
not listed: [18]
inactive: all other assays above

CCCCCCCCOC(=O)c1ccc(C(=O)OCCCCCCCC)c(C(=O)OCCCCCCCC)c1
not listed: [4] | [17] | [18]
inactive: all other assays above

O=Cc1ccco1
not listed: [14] | [15] | [17] | [18]
inactive: all other assays above

N#CC(Br)(Br)C(N)=O
not listed: [16] | [18]
inactive: all other assays above

C=CCc1ccc2c(c1)OCO2
not listed: [15] | [18]
inactive: all other assays above

CC(C)(C)OOC(=O)c1ccccc1
inactive: all assays above
